“And” between values parts separate entries of the source, which are not always exact repeats. Identical values can stand only once. Among all 5,500 compounds or so, about 2,000 (36%) were called active. Inconclusive results (about 18%) are left out. Cut-off read from the data, not from the text of the source: active = normalized growth mostly below about 0.91 (no sharp cut-off); inconclusive = no clear call, values can overlap the other calls; inactive = mostly above about 0.92. Some of the results follow.
Assay: chemical genetic growth profiling, strain panel (AID 1159580);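 note: tested at 20 µM; growth read once vehicle control cultures reached saturation at 30 °C; 1 = growth at the plate median or of vehicle wells; lower values mean less growth of the strain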
Conditions: S. cerevisiae deletion strains, growth OD

Measured: normalized growth

CC(C)=CCCC1(C)C=Cc2c(O)c3c(c(CC=C(C)C)c2O1)OC12C(=CC4CC1C(C)(C)OC2(C/C=C(/C)C(=O)O)C4=O)C3=O (configuration not stated)
inactive: locus YAL021C, strain ccr4, stronger effect = lower value 0.954 | locus YBR021W, strain FUR4, stronger effect = lower value 0.99 | locus YBR171W, strain sec66, stronger effect = lower value 0.979 | locus YBR229C, strain ROT2, stronger effect = lower value 0.988 | locus YCL029C, strain bik1, stronger effect = lower value 0.987 | locus YCL069W, strain vba3, stronger effect = lower value 0.945 | locus YCR088W, strain abp1, stronger effect = lower value 0.943 | locus YDL005C, strain med2, stronger effect = lower value 0.959 | locus YDL040C, strain nat1, stronger effect = lower value 0.959 | locus YDL101C, strain DUN1, stronger effect = lower value 0.894 | locus YDL185W, strain tfp1, stronger effect = lower value 0.986 | locus YDR001C, strain nth1, stronger effect = lower value 0.952 | locus YDR101C, strain arx1, stronger effect = lower value 0.93 | locus YDR150W, strain NUM1, stronger effect = lower value 0.932 | locus YDR159W, strain sac3, stronger effect = lower value 0.957 | locus YDR195W, strain ref2 1.11 | locus YDR334W, strain swr1, stronger effect = lower value 0.916 | locus YEL037C, strain rad23, stronger effect = lower value 0.967 | locus YEL061C, strain CIN8 (second series), stronger effect = lower value 0.935 | locus YER016W, strain bim1, stronger effect = lower value 0.967 | locus YER110C, stronger effect = lower value 0.98 | locus YER111C, strain swi4, stronger effect = lower value 0.977 | locus YGL078C, strain dbp3, stronger effect = lower value 0.965 | locus YGL167C, strain pmr1, stronger effect = lower value 0.915 | locus YGL227W, strain vid30, stronger effect = lower value 0.985 | locus YGL240W, strain doc1, stronger effect = lower value 0.966 | locus YGR252W, strain gcn5, stronger effect = lower value 0.882 | locus YHR079C, strain IRE1 (second series), stronger effect = lower value 0.98 | locus YHR079C, strain IRE1, stronger effect = lower value 0.89 | locus YHR094C, strain hxt1, stronger effect = lower value 0.983 | locus YIL073C, strain SPO22, stronger effect = lower value 0.796 | locus YIR030C, strain dcg1, stronger effect = lower value 0.967 | locus YJL092W, strain hpr5, stronger effect = lower value 0.946 | locus YJL115W, strain asf1, stronger effect = lower value 0.951 | locus YJL134W, strain LCB3, stronger effect = lower value 0.982 | locus YJL154C, strain vps35, stronger effect = lower value 0.983 | locus YJL168C, strain set2, stronger effect = lower value 0.98
active: locus YAL013W, strain DEP1, stronger effect = lower value 0.887 | locus YAL026C, strain drs2, stronger effect = lower value 0.895 | locus YAL030W, strain snc1, stronger effect = lower value 0.925 | locus YBL061C, strain skt5, stronger effect = lower value 0.87 | locus YBR009C, strain hhf1, stronger effect = lower value 0.803 | locus YBR023C, strain chs3, stronger effect = lower value 0.84 | locus YBR231C, strain swc5, stronger effect = lower value 0.559 | locus YBR279W, strain paf1, stronger effect = lower value 0.815 | locus YCL011C, strain gbp2, stronger effect = lower value 0.835 | locus YCL016C, strain dcc1, stronger effect = lower value 0.853 | locus YCL061C, strain MRC1, stronger effect = lower value 0.907 | locus YDL035C, strain GPR1, stronger effect = lower value 0.736 | locus YDL074C, strain BRE1, stronger effect = lower value 0.691 | locus YDL192W, strain arf1, stronger effect = lower value 0.901 | locus YDR069C, strain doa4, stronger effect = lower value 0.821 | locus YDR137W, strain rgp1, stronger effect = lower value 0.713 | locus YDR162C, strain NBP2, stronger effect = lower value 0.296 | locus YDR297W, strain sur2, stronger effect = lower value 0.889 | locus YDR318W, strain mcm21, stronger effect = lower value 0.879 | locus YDR335W, strain msn5, stronger effect = lower value 0.902 | locus YDR388W, stronger effect = lower value 0.897 | locus YDR392W, strain spt3, stronger effect = lower value 0.223 | locus YDR502C, strain sam2, stronger effect = lower value 0.849 | locus YEL003W, strain gim4, stronger effect = lower value 0.863 | locus YEL061C, strain CIN8, stronger effect = lower value 0.881 | locus YER015W, strain faa2, stronger effect = lower value 0.785 | locus YER155C, strain BEM2 (second series), stronger effect = lower value 0.758 | locus YER155C, strain BEM2, stronger effect = lower value 0.83 | locus YER167W, strain BCK2, stronger effect = lower value 0.874 | locus YFR010W, strain ubp6, stronger effect = lower value 0.891 | locus YGL086W, strain mad1, stronger effect = lower value 0.892 | locus YGL173C, strain kem1, stronger effect = lower value 0.82 | locus YGL248W, strain PDE1, stronger effect = lower value 0.791 | locus YGL253W, strain hxk2, stronger effect = lower value 0.877 | locus YGR135W, strain pre9, stronger effect = lower value 0.885 | locus YGR229C, strain SMI1, stronger effect = lower value 0.244 | locus YHR013C, strain ard1, stronger effect = lower value 0.605 | locus YHR027C, strain rpn1, stronger effect = lower value 0.894 | locus YHR129C, strain ARP1, stronger effect = lower value 0.808 | locus YHR142W, strain chs7, stronger effect = lower value 0.818 | locus YHR200W, strain rpn10, stronger effect = lower value 0.914 | locus YIL066C, strain RNR3, stronger effect = lower value 0.606 | locus YIL125W, strain kgd1, stronger effect = lower value 0.927 | locus YJL095W, strain BCK1 (second series), stronger effect = lower value 0.871 | locus YJL095W, strain BCK1, stronger effect = lower value 0.732 and 0.878 | locus YJL129C, strain trk1, stronger effect = lower value 0.653 | locus YJL164C, strain tpk1, stronger effect = lower value 0.758 | locus YJL166W, strain qcr8, stronger effect = lower value 0.77 | locus YJL187C, strain SWE1 (second series), stronger effect = lower value 0.838
0.85 (active) and 0.869 (inactive): locus YHR030C, strain SLT2, stronger effect = lower value
